Measurements reported in the supplement of paper PMC10849652.
Targets with a hit are over-represented here; the source holds about 7,900 in all. About 0.6% of all pairs of compound and target were hits.

Compound: C1CCN(C1)C(=O)NC2=CC=CC(=C2)NC3=NC=C(C(=N3)NCCC4=CN=CN4)Br
Test: log2 fold change, soluble protein after heating vs DMSO (PISA); higher = thermal stabilisation; K562 cells, 10 uM, 30 min; active = over 0.2 and 3.5 SD of the protein, either way, in both replicates (recomputed)
Method in brief: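 Values are thermal stability changes relative to control samples and are taken from duplicates. They are stated as log2 fold changes. Before quantification by TMTpro 16plex LC-MS/MS with equalised channel sums, K562 cells at 2×10^6 cells/mL were treated with 10 μM compound for 30 min, heated in aliquots for 3 min across 48°C-58°C, pooled, extracted in PBS with 0.5% NP-40 at 4°C, and centrifuged at 21,000xg for 90 min to give the soluble supernatant.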

Chain of UniProt Q969T4 (Q969T4 whole entry, looked up): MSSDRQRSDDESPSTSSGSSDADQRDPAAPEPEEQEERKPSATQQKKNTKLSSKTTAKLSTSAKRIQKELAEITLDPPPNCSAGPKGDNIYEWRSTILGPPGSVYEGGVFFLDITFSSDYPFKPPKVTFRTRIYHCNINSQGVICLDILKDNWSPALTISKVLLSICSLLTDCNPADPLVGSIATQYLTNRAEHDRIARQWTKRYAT
Chain of UniProt Q99757 (Q99757 whole entry, looked up): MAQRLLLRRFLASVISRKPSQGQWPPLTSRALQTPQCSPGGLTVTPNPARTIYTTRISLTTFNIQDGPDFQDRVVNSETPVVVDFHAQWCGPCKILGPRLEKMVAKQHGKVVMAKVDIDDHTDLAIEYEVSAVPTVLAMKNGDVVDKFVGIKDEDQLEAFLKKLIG
Chain of UniProt Q5BJH2 (Q5BJH2 whole entry, looked up): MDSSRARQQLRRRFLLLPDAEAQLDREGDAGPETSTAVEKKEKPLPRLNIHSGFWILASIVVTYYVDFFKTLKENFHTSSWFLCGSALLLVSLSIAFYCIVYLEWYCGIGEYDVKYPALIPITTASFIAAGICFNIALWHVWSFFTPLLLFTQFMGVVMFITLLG
Chain of UniProt P26368 (P26368 whole entry, looked up): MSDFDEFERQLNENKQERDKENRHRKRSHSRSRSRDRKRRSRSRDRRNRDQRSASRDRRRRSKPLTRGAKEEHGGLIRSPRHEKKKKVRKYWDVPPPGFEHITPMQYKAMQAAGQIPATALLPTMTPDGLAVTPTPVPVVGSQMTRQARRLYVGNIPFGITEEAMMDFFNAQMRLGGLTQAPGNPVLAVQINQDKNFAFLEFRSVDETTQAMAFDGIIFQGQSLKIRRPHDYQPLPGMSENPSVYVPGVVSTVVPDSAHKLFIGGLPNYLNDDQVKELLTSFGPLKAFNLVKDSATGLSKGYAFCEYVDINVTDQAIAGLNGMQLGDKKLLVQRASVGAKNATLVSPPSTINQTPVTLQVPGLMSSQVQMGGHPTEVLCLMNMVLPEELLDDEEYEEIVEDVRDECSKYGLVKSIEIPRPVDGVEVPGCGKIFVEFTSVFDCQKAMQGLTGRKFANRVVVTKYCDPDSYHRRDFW
Chain of UniProt Q7Z3J2 (Q7Z3J2 whole entry, looked up): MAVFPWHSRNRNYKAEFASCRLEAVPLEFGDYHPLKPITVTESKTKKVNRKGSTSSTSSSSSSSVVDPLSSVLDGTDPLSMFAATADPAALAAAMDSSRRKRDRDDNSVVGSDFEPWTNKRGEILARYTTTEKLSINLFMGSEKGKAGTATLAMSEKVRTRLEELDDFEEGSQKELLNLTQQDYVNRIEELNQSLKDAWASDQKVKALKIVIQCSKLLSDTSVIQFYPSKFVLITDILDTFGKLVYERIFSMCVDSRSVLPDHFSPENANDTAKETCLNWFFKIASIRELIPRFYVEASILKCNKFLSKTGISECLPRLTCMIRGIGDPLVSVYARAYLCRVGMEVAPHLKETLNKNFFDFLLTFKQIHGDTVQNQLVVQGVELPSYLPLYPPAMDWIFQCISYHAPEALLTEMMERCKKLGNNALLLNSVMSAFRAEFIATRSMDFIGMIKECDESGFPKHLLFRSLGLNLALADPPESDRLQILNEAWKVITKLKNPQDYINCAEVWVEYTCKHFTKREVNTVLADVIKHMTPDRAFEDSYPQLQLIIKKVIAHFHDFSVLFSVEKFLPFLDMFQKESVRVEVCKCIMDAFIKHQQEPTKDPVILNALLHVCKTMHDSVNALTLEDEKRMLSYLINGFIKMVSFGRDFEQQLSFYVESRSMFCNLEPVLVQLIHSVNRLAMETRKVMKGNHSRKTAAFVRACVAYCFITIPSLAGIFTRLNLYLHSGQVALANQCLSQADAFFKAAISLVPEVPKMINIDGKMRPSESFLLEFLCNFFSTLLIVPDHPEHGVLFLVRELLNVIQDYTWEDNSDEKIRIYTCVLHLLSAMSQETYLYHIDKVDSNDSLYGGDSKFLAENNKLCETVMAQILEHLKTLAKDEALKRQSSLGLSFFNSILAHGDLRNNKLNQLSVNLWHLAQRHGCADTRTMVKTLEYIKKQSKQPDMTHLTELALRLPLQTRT
Chain of UniProt O60784 (O60784 whole entry, looked up): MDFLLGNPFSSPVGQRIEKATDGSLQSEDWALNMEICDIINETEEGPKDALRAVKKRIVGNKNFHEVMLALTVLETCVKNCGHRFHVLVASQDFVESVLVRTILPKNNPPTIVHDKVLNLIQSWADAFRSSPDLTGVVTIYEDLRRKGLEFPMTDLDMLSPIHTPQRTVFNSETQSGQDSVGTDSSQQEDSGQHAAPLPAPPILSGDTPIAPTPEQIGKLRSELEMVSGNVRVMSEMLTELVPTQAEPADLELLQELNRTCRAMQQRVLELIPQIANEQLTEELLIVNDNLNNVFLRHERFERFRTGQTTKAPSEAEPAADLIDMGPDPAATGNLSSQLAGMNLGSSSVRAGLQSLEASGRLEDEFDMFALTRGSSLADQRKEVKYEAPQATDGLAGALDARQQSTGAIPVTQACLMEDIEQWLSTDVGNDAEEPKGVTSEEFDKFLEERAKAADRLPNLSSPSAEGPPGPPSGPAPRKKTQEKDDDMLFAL
Chain of UniProt Q8N4H5 (Q8N4H5 whole entry, looked up): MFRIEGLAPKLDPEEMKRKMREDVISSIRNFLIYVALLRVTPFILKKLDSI
Chain of UniProt Q86UV5 (Q86UV5 whole entry, looked up): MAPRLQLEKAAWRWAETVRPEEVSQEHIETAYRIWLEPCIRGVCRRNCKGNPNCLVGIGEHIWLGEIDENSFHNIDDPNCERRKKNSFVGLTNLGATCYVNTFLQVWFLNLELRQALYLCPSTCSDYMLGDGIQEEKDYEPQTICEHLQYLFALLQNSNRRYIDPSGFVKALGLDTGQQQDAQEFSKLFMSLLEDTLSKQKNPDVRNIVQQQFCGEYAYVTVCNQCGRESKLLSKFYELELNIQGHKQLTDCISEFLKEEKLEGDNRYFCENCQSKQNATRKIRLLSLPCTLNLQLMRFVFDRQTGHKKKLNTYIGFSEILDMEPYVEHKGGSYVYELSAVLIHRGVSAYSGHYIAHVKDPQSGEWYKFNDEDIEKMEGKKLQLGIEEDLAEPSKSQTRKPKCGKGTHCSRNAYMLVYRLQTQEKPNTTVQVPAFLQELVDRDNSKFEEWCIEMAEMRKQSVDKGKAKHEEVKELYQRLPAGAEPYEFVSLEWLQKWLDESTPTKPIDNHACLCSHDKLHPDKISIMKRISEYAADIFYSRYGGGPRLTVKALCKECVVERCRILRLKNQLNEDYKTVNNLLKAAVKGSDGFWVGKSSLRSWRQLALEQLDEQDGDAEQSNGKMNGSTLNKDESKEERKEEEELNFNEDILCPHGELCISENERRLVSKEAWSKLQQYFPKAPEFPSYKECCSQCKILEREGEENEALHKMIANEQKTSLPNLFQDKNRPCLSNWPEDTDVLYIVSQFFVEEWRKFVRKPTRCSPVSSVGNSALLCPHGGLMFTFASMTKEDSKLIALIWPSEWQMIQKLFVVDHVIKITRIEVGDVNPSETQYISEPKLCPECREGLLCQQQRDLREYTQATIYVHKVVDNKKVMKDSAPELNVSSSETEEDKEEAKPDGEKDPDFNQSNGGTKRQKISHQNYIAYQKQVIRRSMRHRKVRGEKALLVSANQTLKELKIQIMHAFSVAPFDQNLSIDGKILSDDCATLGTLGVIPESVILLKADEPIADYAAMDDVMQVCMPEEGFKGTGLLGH
Chain of UniProt Q53S58 (Q53S58 whole entry, looked up): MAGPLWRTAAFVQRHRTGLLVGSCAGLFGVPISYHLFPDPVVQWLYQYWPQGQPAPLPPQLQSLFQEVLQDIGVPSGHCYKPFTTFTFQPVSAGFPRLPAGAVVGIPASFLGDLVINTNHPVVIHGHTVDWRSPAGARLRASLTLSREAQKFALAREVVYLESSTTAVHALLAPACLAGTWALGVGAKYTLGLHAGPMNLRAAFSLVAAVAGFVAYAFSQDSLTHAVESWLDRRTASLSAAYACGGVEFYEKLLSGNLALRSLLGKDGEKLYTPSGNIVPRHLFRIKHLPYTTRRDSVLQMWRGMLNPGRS
Chain of UniProt O95801 (O95801 whole entry, looked up): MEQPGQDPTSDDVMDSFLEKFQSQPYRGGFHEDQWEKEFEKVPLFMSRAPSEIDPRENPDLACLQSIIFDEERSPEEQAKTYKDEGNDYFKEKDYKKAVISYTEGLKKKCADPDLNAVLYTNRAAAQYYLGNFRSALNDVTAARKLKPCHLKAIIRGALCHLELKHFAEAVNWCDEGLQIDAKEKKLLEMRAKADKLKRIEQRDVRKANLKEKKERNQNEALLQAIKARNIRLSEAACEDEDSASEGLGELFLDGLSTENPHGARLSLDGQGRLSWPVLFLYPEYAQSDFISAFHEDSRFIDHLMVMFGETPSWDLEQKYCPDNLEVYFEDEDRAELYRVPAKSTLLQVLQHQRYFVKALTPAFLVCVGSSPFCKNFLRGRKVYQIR
Chain of UniProt Q9BXJ8 (Q9BXJ8 whole entry, looked up): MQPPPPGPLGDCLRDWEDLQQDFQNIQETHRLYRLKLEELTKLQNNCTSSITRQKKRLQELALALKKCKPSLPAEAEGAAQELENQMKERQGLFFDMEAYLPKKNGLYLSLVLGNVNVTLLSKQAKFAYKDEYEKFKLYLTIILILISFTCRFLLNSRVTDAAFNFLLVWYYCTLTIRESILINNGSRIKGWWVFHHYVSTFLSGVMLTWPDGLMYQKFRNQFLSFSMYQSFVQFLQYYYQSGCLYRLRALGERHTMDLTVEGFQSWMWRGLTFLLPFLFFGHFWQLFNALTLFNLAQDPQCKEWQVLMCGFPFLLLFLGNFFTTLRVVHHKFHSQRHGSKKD
Chain of UniProt P43897 (P43897 whole entry, looked up): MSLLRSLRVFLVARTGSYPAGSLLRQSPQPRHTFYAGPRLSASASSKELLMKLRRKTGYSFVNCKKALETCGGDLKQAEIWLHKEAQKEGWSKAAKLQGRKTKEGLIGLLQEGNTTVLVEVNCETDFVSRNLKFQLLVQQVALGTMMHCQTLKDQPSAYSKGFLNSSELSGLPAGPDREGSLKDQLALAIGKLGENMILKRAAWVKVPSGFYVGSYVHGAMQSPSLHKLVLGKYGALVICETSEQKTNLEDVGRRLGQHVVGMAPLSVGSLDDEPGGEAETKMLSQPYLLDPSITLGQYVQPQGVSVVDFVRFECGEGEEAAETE

log2 fold change, inactive:
TRAPPC8 (UniProt Q9Y2L5) -0.011
TOMM5 isoform 2 (UniProt Q8N4H5) -0.038
TSFM (UniProt P43897) -0.016
XPO6 (UniProt Q96QU8) 0.087
VPS35L (UniProt Q7Z3J2) -0.047
UBE4B isoform 4 (UniProt O95155) -0.008
TOP2A isoform 4 (UniProt P11388) 0.073
TMEM128 (UniProt Q5BJH2) -0.182
WASH2P (UniProt Q6VEQ5) 0.117
UTP3 (UniProt Q9NQZ2) 0.006
UGDH (UniProt O60701) -0.063
WDR43 (UniProt Q15061) -0.013
TNFRSF10A (UniProt O00220) -0.039
XPOT (UniProt O43592) -0.005
VPS33A (UniProt Q96AX1) -0.051
VPS13B (UniProt Q7Z7G8) -0.052
TMEM63B (UniProt Q5T3F8) 0.011
U2AF2 (UniProt P26368) -0.026
TMEM120A (UniProt Q9BXJ8) -0.071
TXN2 (UniProt Q99757) 0.029
TOM1 isoform 2 (UniProt O60784) -0.023
VPS33B (UniProt Q9H267) -0.076
TOM1L1 (UniProt O75674) 0.006
USP48 isoform 8 (UniProt Q86UV5) -0.103
TTC4 (UniProt O95801) -0.057
UCHL5 isoform 3 (UniProt Q9Y5K5) 0.207
TXNL1 (UniProt O43396) -0.001
TMEM177 (UniProt Q53S58) 0.028
USP25 isoform 3 (UniProt Q9UHP3) -0.038
UBE2E3 (UniProt Q969T4) -0.028
TMEM263 (UniProt Q8WUH6) 0.036
UFD1 isoform 1 (UniProt Q92890) -0.036
VAMP7 (UniProt P51809) 0.001
VPS8 (UniProt Q8N3P4) 0.026
